# Experimental data taken from PubChem BioAssay (NCI).
# Compounds without any hit were thinned out: in the full panel of roughly 83,000, 20% have a hit.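 Interpretation: 100, growth as untreated; towards 0, rising growth inhibition; 0, no net growth; 0 to -100, cell death. Compounds scoring below 10 were considered active.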 Unmarked numbers belong to inactive results. Calls of active or inactive are those of the source.
# How the values were obtained:
# Test in all cases: NCI-60 one-dose screen, 48 h (100 = growth as untreated, 0 = no growth, -100 = all killed)
# Conditions in all cases: 10 µM unless noted
# NCI-H23 lung = test system: NCI-H23 lung
# NCI-H226 lung = test system: NCI-H226 lung
# NCI-H322M lung = test system: NCI-H322M lung
# HOP-62 NSCLC = test system: HOP-62 NSCLC
# NCI-H460 lung = test system: NCI-H460 lung
# HOP-92 NSCLC = test system: HOP-92 NSCLC
# NCI-H522 lung = test system: NCI-H522 lung
# A549/ATCC NSCLC = test system: A549/ATCC NSCLC
# 786-0 renal = test system: 786-0 renal
# COLO 205 colon = test system: COLO 205 colon
SMILES,growth (NCI-H23 lung),growth (NCI-H226 lung),growth (NCI-H322M lung),growth (HOP-62 NSCLC),growth (NCI-H460 lung),growth (HOP-92 NSCLC),growth (NCI-H522 lung),growth (A549/ATCC NSCLC),growth (786-0 renal),growth (COLO 205 colon)
CCOC(=O)c1c(NC(=O)c2cccc(C(F)(F)F)c2)sc2c(CN(C)C)c(O)ccc12,93.1%,101%,70.9%,96.7%,2.61% (active),-1.17% (active),71.9%,60.8%,12.1%,19%
CCOC(=O)C1=C(c2ccccc2)N=C2SC=C(c3ccc(Cl)cc3)N2C1c1ccc(Cl)cc1 (stereo not given),64.2%,79.5%,88.5%,91.6%,83.3%,69.8%,79.9%,77%,84.4%,76.2%
Cn1cc(-c2ccc3nc(-c4ccc(CC(=O)ONc5cc(C(C)(C)C)on5)cc4)cnc3c2)cn1,43.7%,43.2%,22.8%,37.1%,25.2%,30.3%,39.4%,31.1%,23.1%,51.3%
Cc1cccc(/C=C2\CN(C(=O)OC(C)(C)C)C/C(=C\c3cccc(C)c3)C2=O)c1,92.7%,99.6%,95.8%,96.9%,110%,87.3%,63.8%,97.4%,94.6%,115%
CCSC(SCC)c1ccc(Cl)cc1,95.1%,102%,123%,98.5%,103%,101%,107%,102%,110%,117%
O=C1c2c(c3c4ccccc4[nH]c3c3ccc4ccccc4c23)C(=O)N1CCN1CCOCC1,32.6%,61.4%,51.8%,45.8%,2.17% (active),66.1%,29.1%,28.8%,52.5%,55.5%
C=C1C(=O)O[C@H]2[C@H]1CC/C(COC(=O)C(=O)c1cn(C)c3ccc(Cl)cc13)=C\CC[C@@]1(C)O[C@@H]21,-60.1% (active),-71.4% (active),-68.9% (active),-70.1% (active),-69.8% (active),-82.9% (active),-65.8% (active),-62.5% (active),-97.6% (active),-64.7% (active)
CCC(C(=O)[C@@H](C)[C@@H](O)[C@H](C)[C@@H]1O[C@@H]([C@@H](CC)C(=O)ONC(=O)c2ccccc2)CC[C@@H]1C)[C@H]1O[C@]2(C=CC(=O)[C@]3(CC[C@@](C)([C@H]4CC[C@](O)(CC)[C@H](C)O4)O3)O2)[C@H](C)C[C@@H]1C (stereo not given in full),-49.7% (active),42%,37.4%,26.5%,-57.8% (active),-62.2% (active),-25.9% (active),-19.6% (active),9.1% (active),-26% (active)
COc1ccc(-c2noc(C(=O)O)c2-c2cc(OC)c(OC)c(OC)c2)cc1,39.9%,54.1%,48.9%,36.6%,14.8%,54.9%,17.3%,43.4%,33.1%,6.75% (active)
C/C(=N\O)c1ccc(Cl)cc1,110%,106%,123%,95.7%,112%,65.3%,105%,97.9%,107%,108%
C#CCOc1cccc(Nc2ncnc3ccc(NC(=O)C=C)cc23)c1,65.4%,61.8%,2% (active),58.4%,81.2%,14.7%,15.9%,34.2%,35.2%,68.4%
c1cc2c(ccc3[nH]c(-c4ccc5[nH]ncc5c4)c4c(c32)CCCC4)n1,74.3%,58.6%,92.2%,42.5%,22.3%,40%,47.4%,32.5%,56%,58%
CN1C(=O)/C(=C\c2nc([P+](c3ccccc3)(c3ccccc3)c3ccccc3)c(N3CCOCC3)o2)SC1=S,81.6%,106%,91.2%,97.9%,97.6%,-33.6% (active),93.6%,86.1%,97.5%,88.1%
Cc1ccccc1/C=C/C(=O)c1cccc(OCCCCOc2cccc(C(=O)/C=C/c3ccccc3C)c2)c1,94.6%,91.7%,92.1%,102%,98.1%,93.6%,85.8%,84.2%,96.4%,106%
CCOC(=O)[C@@H]1CSC(CC)=C(C(=O)O)N1,103%,98.2%,92.7%,89.2%,110%,-35.1% (active),93.6%,90.7%,92.2%,100%
COC1/C=C/OC2(C)Oc3c(C)c(O)c4c(O)c(c(/C=N/Nc5ccc([N+](=O)[O-])cc5[N+](=O)[O-])c(O)c4c3C2=O)NC(=O)C(C)=C/C=C/C(C)C(O)C(C)C(O)C(C)C(OC(C)=O)C1C (stereo not given),4.25% (active),-57.2% (active),93.9%,42.2%,59.5%,-60.8% (active),-42.5% (active),82.9%,24.4%,24.9%
CCc1ccccc1-n1c(-c2ccc(OC)cc2)cc(-c2ccc(OC)cc2)c(C#N)c1=O,73.8%,95.9%,82.2%,67.5%,85.5%,5.54% (active),73.8%,100%,33.7%,132%
NC(=O)C(=O)c1ccccc1NC=O,92.1%,97.3%,95.3%,86.9%,103%,83.2%,88.9%,99.7%,110%,118%
N#Cc1ccc(O)c(C2=NCC(c3ccccc3)O2)c1 (stereo not given),44.6%,68%,55.9%,29.7%,19.9%,60.6%,-12.8% (active),32%,33.2%,36%
O=C1/C=C/[C@@H](O)[C@@H]2C[C@@H](O)C[C@H]2/C=C/CCC[C@H](CCc2ccccc2)O1,13.3%,-28.6% (active),35.9%,30.1%,15.5%,-16.5% (active),7.89% (active),16.6%,-54.7% (active),-72.5% (active)
NC(Cc1ccc(O)c([N+](=O)[O-])c1)C(=O)O (stereo not given),98.5%,101%,107%,105%,113%,67.4%,94.7%,100%,99.2%,122%
Nc1nc(-c2ccc(Cl)cc2)nc2c1sc(=S)n2-c1ccccc1,48.8%,49.4%,45.7%,28.9%,9.12% (active),-19.3% (active),56.4%,23.9%,-52.9% (active),64.4%
COc1ccc(NC2=C(I)C(=O)c3ncccc3C2=O)cc1,-43.7% (active),82.2%,17.4%,-62% (active),-57.2% (active),75.3%,-69.4% (active),0.0675% (active),11.3%,-53.7% (active)
CCC(=O)Oc1ccc(-c2ccccc2)cc1Br,101%,96.1%,111%,104%,98.8%,87.7%,108%,105%,105%,109%
CCSc1oc(-c2ccccc2)nc1[P+](c1ccccc1)(c1ccccc1)c1ccccc1,-11.8% (active),-2.47% (active),-6.18% (active),0.275% (active),0.695% (active),-27.9% (active),-20.3% (active),9.29% (active),13.4%,-45.5% (active)
